Measurements: PubChem BioAssay AID624202 (National Center for Advancing Translational Sciences (NCATS), 2012)
Screen size: about 380,000 compounds; about 4,000 (1.1%) were called active. Not shown: some 3% with an inconclusive outcome. Shown is part of a subset that was picked to be rich in actives. A number with no mark means an inactive call. Calls come from the whole dose curve; as a rule, active = well fitted activation curve with a large enough effect; inconclusive = small, poorly fitted or top-dose-only effect; inactive = no such curve, though single readings can be large or run the other way.

test: qHTS Assay to Identify Small Molecule Activators of BRCA1 Expression; details: MCF7-BRCA1-FFLuc reporter, luminescence, 48 h; series mostly up to 46.1 µM; activation: at the top concentration; note: nearly all actives have a fitted effect of over 80% in size
Text: Functionally, BRCA1 has been implicated in a wide array of cellular activities, including DNA damage repair, cell-cycle checkpoint control, growth inhibition, apoptosis, transcriptional regulation, chromatin remodeling, protein ubiquitylation, and mammary stem cell self-renewal and differentiation. Reduction in BRCA1 levels is associated with an increase in tumor growth and resistance to anti-estrogenic agents, such as tamoxifen, while an increase in BRCA1 expression leads to cell growth arrest and apoptosis. […] The frequent loss of BRCA1 expression in invasive breast cancers in the absence of somatic mutation has been attributed to numerous mechanisms, including hypermethylation of the BRCA1 promoter, exaggerated ubiquitylation of BRCA1 protein, and improper intracellular localization. […] Basal-like breast cancers (BLBCs) are associated with an aggressive clinical course, resistance to chemotherapy, and typically lack expression of estrogen receptor (ER), progesterone receptor (PR), and epidermal growth factor receptor 2 (HER2). BLBCs account for 10-17% of all breast cancers, have few therapeutic options, and are considered the biggest unmet need in the treatment of breast cancer. Conversely, tumors which maintain expression of functional BRCA1 are almost uniformly luminal type cancers, and are accordingly associated with more indolent clinical courses, responsiveness to endocrine therapies, and improved survival.
As such, it is possible that an increase in BRCA1 expression would enable cellular differentiation and restore tumor suppressor function, resulting in delayed tumor growth and less aggressive, more treatable breast cancers. The long term goal of this proposal is to develop a novel prevention or therapeutic agent for breast cancer patients. To accomplish this goal, the overall objective of this proposal is to access the resources provided by the NIH Molecular Libraries Roadmap Initiative and the Molecular Libraries Probe Production Centers Network (MLPCN) to discover and develop new chemical activator probes that will increase BRCA1 expression and function.
NIH Molecular Libraries Probe Production Network [MLPCN]
NIH Chemical Genomics Center [NCGC]
PI Name: Lisa Harlan-Williams, University of Kansas Medical Center
5microl of MCF7-BRCA1-FFLuc cell suspension (400 cells/microl in phenol-red free MEM) are dispensed into Greiner white solid bottom 1536-well assay plates, yielding a final well density of 2000 cells/well. Plates are incubated for 2 hours at 37 degrees C in 5% humidified CO2 to allow cell attachment. Compounds are then transferred via Kalypsys pin tool equipped with 1536-pin array (10nl slotted pins, V&P Scientific, San Diego, CA). The plates are then incubated at 37 degrees C in 5% humidified CO2 for 48 hours. The NCGC in-house luciferase substrate reagent, Buglite, is then added (2.5microl) and plates incubated for 15 minutes, before being transferred to a ViewLux high-throughput CCD imager (PerkinElmer) wherein single end-point measurements of luminescence are acquired using a clear filter. The positive control compound, genistein, will be pinned into dedicated control columns on each plate, including a 16-point 1:3 titration in duplicate, as well as a 10microM maximum activation control, allowing for the normalization of screening activity. DMSO will be pinned into a separate column as a negative control.
All screening operations will be performed on a fully integrated robotic system (Kalypsys, San Diego, CA) containing one RX-130 and two RX-90 anthropomorphic robotic arms (Staubli, Duncan, SC). Library plates will be screened starting from the lowest and proceeding to the highest concentration. Vehicle-only plates, with DMSO being pin-transferred to columns 5-48, will be inserted uniformly at the beginning and the end of each library in order to monitor and record any shifts in the background, which can be affected by reagent dispensers or loss in enzyme activity over time. […]
Potency is the fitted concentration of half-maximal effect.

SMILES | activation | Potency
Cc1ccccc1-n1c(C)cc(/C=N/NC(=O)c2ccc(CN3CCOCC3)cc2)c1C | -10.3% | 
OC[C@@H]1O[C@H](n2cnc3c(SCc4ccccc4)ncnc32)[C@H](O)[C@H]1O | 0% | 
COc1ccc(CCN2C(=O)CC(N3CCC(C(N)=O)CC3)C2=O)cc1OC (stereo unspecified) | 2.27% | 
CCCCNc1ccc(-c2nc(-c3ccncc3)no2)cc1[N+](=O)[O-] | 8.14% | 
Cc1nc(-c2ccccc2)sc1C(=O)/C=C/N(C)C |  | 11.2 µM (active)
O=C(/C=C/c1cn(CC(O)CN2CCc3ccccc32)c2ccccc12)c1ccc(Br)cc1 (stereo unspecified) | -51.9% | 
CCN(CC)C(=O)CSc1nnc(-c2cccc(OC)c2)o1 |  | 11.2 µM (active)
CCCN1CNC(=S)N(CCc2ccccc2)C1 | 7.02% | 
Cc1cc(N2CCN(c3cccc(C(F)(F)F)c3)CC2)n2nc(-c3ccccc3)nc2n1 | -34.4% | 
Cc1ccc(C)c(C(C)NC(=O)C2CCCO2)c1 (stereo unspecified) | -7.33% | 
COC(=O)C1C(=O)c2c([nH]c(C(=O)OCCSC)c2C)CC1C (stereo unspecified) |  | 28.2 µM (active)
C/C(Cc1ccccc1)=N\NC(=O)CNC(=O)c1ccc2c(c1)OCCO2 | 21.3% | 
CCOc1ccc(NC(=O)Cn2c(=O)n(CCCC(=O)NCc3ccc4c(c3)OCO4)c(=O)c3ccccc32)cc1 | 7.21% | 
Brc1nc2ncnc(NCc3ccco3)c2[nH]1 | 13.2% | 
COc1ccc(-c2nc(C)c(CCNC(=O)c3ccc(C(F)(F)F)cc3)s2)cc1OC | 8.95% | 
O=C(O)c1ccccc1CSc1nc2ccccc2s1 |  | 5.62 µM (active)
O=C(c1cc(COc2cccc(C(F)(F)F)c2)on1)N1CCSCC1 | -8.73% | 
COc1ccc(NC(=O)c2ccc3nc(C(C)C)oc3c2)cc1OC | 43.9% | 
O=C(CN1CCCCCC1)Nc1ccc(Br)cc1[N+](=O)[O-] | 17.5% | 
Nc1[nH][nH]c(=O)c1N=Nc1ccc2c(c1)OCO2 |  | 12.6 µM (active)
COc1ccc2cc(-c3nc(Cl)c4c5c(sc4n3)CC(C)CC5)c(=O)oc2c1 (stereo unspecified) | 29.2% | 
OCC(O)C(O)C(O)C(O)C=Nc1ccc(/C=C/c2ccnc3ccccc23)cc1 (stereo unspecified) | 0% | 
CCCN(C(=O)Cn1cc(S(=O)(=O)N2CCN(c3ccccc3F)CC2)c2ccccc2c1=O)c1cccc(C)c1 | -2.67% | 
CCOc1ccc(C(O)Cc2nc3ccccc3n2C)cc1 (stereo unspecified) |  | 12.6 µM (active)

SMILES | activation | Potency
Cc1cc(/C=C2/SC(=O)N(CC(=O)OC(C)C)C2=O)c(C)n1C |  | 2.51 µM (active)
C/C(=N/NC(=S)Nc1ccccc1)c1ccc2c(c1)OCO2 | 54% | 
COc1ccc(S(=O)(=O)n2nc(C)c(S(=O)(=O)N3CCCCCC3)c2C)cc1 | 11.7% | 
OC(c1nnc(-c2ccccc2)o1)c1cccs1 (stereo unspecified) |  | 11.2 µM (active)
Cc1cc(C(F)(F)F)nc(SCC(=O)Nc2nccs2)n1 | 0.479% | 
CCCCC(CCCC)c1ccc(C=Nc2ccc(/C=C/c3ccnc4ccccc34)cc2)cc1 | 11% | 
CC(Sc1nncn1C)C(=O)NCCC1=CCCCC1 (stereo unspecified) | -7.87% | 
CN(C)c1ccc(/C=N\Nc2ccc([N+](=O)[O-])cc2[N+](=O)[O-])cc1Cl | 4.33% | 
CC(C)c1ccc2oc(-c3cc(NC(=O)c4cccs4)ccc3Cl)nc2c1 | -45.6% | 
COc1cc(/C=C2\Oc3ccc(C#Cc4ccc(O)cc4)cc3C2=O)cc(OC)c1 | -68% | 
COc1ccc(Cn2c(=O)[nH]c3cc(C(=O)N4CCN(C(=O)c5ccco5)CC4)ccc3c2=O)cc1 | -22.8% | 
OC(c1ccccc1)(c1ccccc1)C1CCN(CCCOc2ccccc2)CC1 | -6.13% | 
COc1ccc2[nH]c3c(c2c1)CCN(C(=O)CCC1CCCC1)C3c1ccc(F)cc1 (stereo unspecified) | -14.9% | 
CCN(C(=O)CSc1nnc(-c2ccncc2)o1)c1ccccc1 | 7.95% | 
CC(OC(=O)CNC(=O)c1ccc(Cl)c([N+](=O)[O-])c1)C(=O)NCc1ccco1 (stereo unspecified) | -3% | 
O=C(NC1=NCCS1)c1ccc(Cl)s1 |  | 5.62 µM (active)
Cc1ccc(Cn2c(=O)n(CCCC(=O)NCc3ccccc3Cl)c(=O)c3ccccc32)cc1 | 0% | 
Fc1cccc(Cl)c1CSc1ccc(-c2ccco2)nn1 |  | 3.55 µM (active)
Cc1cc(C(=O)NCCc2ccc(Cl)cc2)c(C)o1 |  | 8.91 µM (active)
CCS(=O)(=O)N1CCc2cc(C(=O)NCc3ccc(OC)cc3)ccc21 | 0% | 
CCc1cccc(NC(=O)Cn2nc(CC)n3c(cc4cc(C)ccc43)c2=O)c1 | -10.7% | 
CC(=O)c1ccc(NC(=O)C2CCN(S(=O)(=O)c3c(C)noc3/C=C/c3ccc(C)cc3)CC2)cc1 | 13.2% | 
COc1ccc(C2=NN(C(C)=O)C(c3ccccc3)C2)cc1 (stereo unspecified) |  | 11.2 µM (active)
CCc1nnc(NC(=O)c2cccs2)s1 |  | 12.6 µM (active)

SMILES | activation | Potency
COc1ccc(NC(=O)Nc2cccc(-c3noc(C)n3)c2)cc1 | 0% | 
Cc1ccc(-c2noc(CSc3nnc(-c4ccc(Cl)cc4)n3C)n2)cc1 | 3.58% | 
CCOC(=O)c1ccc(N2C(=O)c3n[nH]c(-c4ccco4)c3C2c2ccc(O)cc2)cc1 (stereo unspecified) | -71.7% | 
COc1ccc(Cl)cc1NC(=O)CSc1nc(-c2cccs2)cc(C(F)(F)F)n1 | -14.4% | 
Cc1ccccc1NC(=O)Cn1c(=O)n(CC2CCC(C(=O)NCCc3ccccc3)CC2)c(=O)c2ccccc21 (stereo unspecified) | 0.607% | 
O=C(C1CC1)N1CCc2cc(Br)cc(S(=O)(=O)N3CCN(c4ccccc4F)CC3)c21 | -3.63% | 
CC(C)CNC(=S)NNC(=O)c1ccccc1OC(F)F | -0.636% | 
Brc1ccccc1C1N=C(c2ccccc2)NO1 (stereo unspecified) | 42.9% | 
COc1ccccc1C(=O)OCc1cc(=O)n2nc(-c3cccs3)sc2n1 | -16.9% | 
CCOC(=O)c1c(C)[nH]c(C)c1S(=O)(=O)N1CCC(C(=O)Nc2ccc(C)c(Cl)c2)CC1 | -39.2% | 
CC1(C)CC(=O)C=C(c2ccccc2CO)C1=O | 14.4% | 
CCOC(=O)c1c(NC(=O)CSc2cn(CCNC(=O)c3cccc(C(F)(F)F)c3)c3ccccc23)sc2c1CCC2 | 10.6% | 
COc1ccc(-c2cc(NCc3ccc(F)cc3)n3cnnc3n2)cc1 | 11.7% | 
COc1ccccc1CNC(=O)CCn1c(=O)c2ccccc2n(CC(=O)Nc2cccc(Cl)c2)c1=O | 0% | 
Cc1nn(C(=O)c2c(F)cccc2F)c(C)c1S(=O)(=O)N1CCOCC1 | 3.27% | 
O=C(Nc1ccc(F)cc1F)c1cnn(-c2ccc(F)cc2)c1-n1cccc1 | -12.7% | 
COc1ccc(/C=C/c2nnc(NC(=O)C(C)C)s2)cc1 |  | 3.98 µM (active)
COc1cccc(Nc2ncccc2C(=O)O)c1 |  | 11.2 µM (active)
COc1ccc(Nc2nc(NCc3ccco3)nc(N/N=C/c3ccccc3Cl)n2)cc1 | 65.1% | 
Cc1cc(F)ccc1NS(=O)(=O)c1ccc(-n2cccn2)cc1 | -23.9% | 
CCN(CC)c1ccc(/C=C/c2c(C)cnc3ccc(C)cc23)cc1 | -54.5% | 
CCc1ccc(CNCc2c(C(=O)O)n(Cc3ccc(F)cc3Cl)c3cc(OC)ccc23)cc1 | -23.5% | 
CC1CCN(C(=S)c2ccc(-c3ccc(Cl)cc3Cl)o2)CC1 | 71.8% | 
